Measured values: PubChem BioAssay (NCI)
Compounds without any hit were thinned out: in the full panel of roughly 83,000, 20% have a hit.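 Single-dose data. Exposure time 48 hours. Values below 10 considered active.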 Active and inactive are the calls of the source.

Columns and labels:
Assay in all cases: NCI-60 one-dose screen, 48 h (100 = growth as untreated, 0 = no growth, -100 = all killed)
Conditions in all cases: 10 µM unless noted
SR leukemia = test system: SR leukemia
RPMI-8226 leukemia = test system: RPMI-8226 leukemia
OVCAR-8 ovarian = test system: OVCAR-8 ovarian
OVCAR-5 ovarian = test system: OVCAR-5 ovarian
OVCAR-4 ovarian = test system: OVCAR-4 ovarian
SK-OV-3 ovarian = test system: SK-OV-3 ovarian
IGROV1 ovarian = test system: IGROV1 ovarian
OVCAR-3 ovarian = test system: OVCAR-3 ovarian
HS 578T breast = test system: HS 578T breast
NCI/ADR-RES ovarian = test system: NCI/ADR-RES ovarian
T-47D breast = test system: T-47D breast
BT-549 breast = test system: BT-549 breast
MDA-MB-435 melanoma = test system: MDA-MB-435 melanoma
SW-620 colon = test system: SW-620 colon
MCF7 breast = test system: MCF7 breast
HCT-116 colon = test system: HCT-116 colon
HCC-2998 colon = test system: HCC-2998 colon
KM12 colon = test system: KM12 colon

Measured: growth

COc1ccc(-c2nc3ccc(-c4nnc(SCC(=O)Nc5ccc(C(=O)/C=C/c6ccc(Cl)cc6)cc5)o4)cc3[nH]2)cc1
inactive: SR leukemia 68.2% | RPMI-8226 leukemia 79.9% | OVCAR-8 ovarian 105% | OVCAR-5 ovarian 99.4% | OVCAR-4 ovarian 103% | SK-OV-3 ovarian 112% | IGROV1 ovarian 87.2% | OVCAR-3 ovarian 113% | HS 578T breast 90.6% | NCI/ADR-RES ovarian 107% | T-47D breast 92.8% | BT-549 breast 98.2% | MDA-MB-435 melanoma 99.3% | SW-620 colon 97% | MCF7 breast 78% | HCT-116 colon 100% | HCC-2998 colon 115% | KM12 colon 103%

CC(=O)c1cc(C(=O)c2ccc(Br)cc2)n2cc(C)cc(C)c12
inactive: SR leukemia 77.1% | RPMI-8226 leukemia 62.9% | OVCAR-8 ovarian 98.9% | OVCAR-5 ovarian 89.8% | OVCAR-4 ovarian 93.4% | SK-OV-3 ovarian 94.9% | IGROV1 ovarian 85.6% | OVCAR-3 ovarian 112% | HS 578T breast 95.9% | NCI/ADR-RES ovarian 86.3% | T-47D breast 78.8% | BT-549 breast 79% | MDA-MB-435 melanoma 97.7% | SW-620 colon 103% | MCF7 breast 85.3% | HCT-116 colon 85.7% | HCC-2998 colon 82.6% | KM12 colon 97.5%

O=C(Nc1nc2ccc([N+](=O)[O-])cc2s1)Nc1ccccc1Br
inactive: SR leukemia 23.2% | OVCAR-8 ovarian 51.4% | OVCAR-5 ovarian 84.4% | OVCAR-4 ovarian 12.2% | SK-OV-3 ovarian 63.6% | IGROV1 ovarian 47.3% | OVCAR-3 ovarian 25.9% | HS 578T breast 47.1% | NCI/ADR-RES ovarian 52.1% | T-47D breast 33.8% | BT-549 breast 71.7% | MDA-MB-435 melanoma 38.2% | SW-620 colon 39.2% | MCF7 breast 24.8% | HCT-116 colon 18.1% | HCC-2998 colon 37.8% | KM12 colon 15.1%
active: RPMI-8226 leukemia 6.15%

Nc1ncc(-c2ccc3ncnc(Nc4cccc(Cl)c4F)c3c2)cn1
active: SK-OV-3 ovarian 0%
inactive: SR leukemia 66.3% | RPMI-8226 leukemia 47.6% | OVCAR-8 ovarian 64.3% | OVCAR-5 ovarian 47.8% | OVCAR-4 ovarian 69.5% | IGROV1 ovarian 11.4% | OVCAR-3 ovarian 57.2% | HS 578T breast 35% | NCI/ADR-RES ovarian 59.3% | T-47D breast 23.8% | BT-549 breast 61.3% | MDA-MB-435 melanoma 80.4% | SW-620 colon 91.1% | MCF7 breast 38.2% | HCT-116 colon 96.4% | HCC-2998 colon 56.5% | KM12 colon 89.6%

O=C(O)c1ccc(-n2cc(CNc3cc(F)c(F)c(F)c3)c(-c3cccc(F)c3)n2)cc1
inactive: SR leukemia 80.4% | RPMI-8226 leukemia 86.7% | OVCAR-8 ovarian 82.8% | OVCAR-5 ovarian 107% | OVCAR-4 ovarian 95.5% | SK-OV-3 ovarian 113% | IGROV1 ovarian 98.8% | OVCAR-3 ovarian 96.1% | HS 578T breast 102% | NCI/ADR-RES ovarian 90.8% | T-47D breast 81.6% | BT-549 breast 107% | MDA-MB-435 melanoma 99.8% | SW-620 colon 105% | MCF7 breast 41% | HCT-116 colon 86.2% | HCC-2998 colon 87.5% | KM12 colon 96.8%

C#CC(=O)N(c1ccc(OC)cc1OC)C(C(=O)NCC(=O)OCC)c1cccs1 (stereo unspecified)
active: SR leukemia -25% | RPMI-8226 leukemia -55.3% | OVCAR-5 ovarian 2.13% | IGROV1 ovarian -58.1% | OVCAR-3 ovarian -58.9% | SW-620 colon 2.04%
inactive: OVCAR-8 ovarian 46.6% | OVCAR-4 ovarian 116% | SK-OV-3 ovarian 89.5% | HS 578T breast 20.9% | NCI/ADR-RES ovarian 87.5% | T-47D breast 38.1% | BT-549 breast 70.3% | MDA-MB-435 melanoma 95.5% | MCF7 breast 49.1% | HCT-116 colon 41.9% | HCC-2998 colon 110% | KM12 colon 28.5%

Cc1ccc(-n2cc(/C=C/C(=O)c3ccc(O)cc3)c(-c3ccc(S(C)(=O)=O)cc3)n2)cc1
inactive: SR leukemia 55.1% | RPMI-8226 leukemia 47.9% | OVCAR-8 ovarian 87.5% | OVCAR-5 ovarian 95.7% | OVCAR-4 ovarian 98.7% | SK-OV-3 ovarian 94.9% | IGROV1 ovarian 47.7% | OVCAR-3 ovarian 22.7% | HS 578T breast 96.2% | NCI/ADR-RES ovarian 33.6% | T-47D breast 73.5% | BT-549 breast 70.9% | SW-620 colon 34% | MCF7 breast 24.8% | HCT-116 colon 26.6% | HCC-2998 colon 104% | KM12 colon 38.3%
active: MDA-MB-435 melanoma 1.81%

CC(=O)c1ccc(Nc2nc(SCC(C)C)nc(-c3ccccc3)c2C#N)cc1
inactive: SR leukemia 110% | RPMI-8226 leukemia 111% | OVCAR-8 ovarian 70% | OVCAR-5 ovarian 109% | OVCAR-4 ovarian 103% | SK-OV-3 ovarian 79.7% | IGROV1 ovarian 88.6% | OVCAR-3 ovarian 122% | HS 578T breast 44.6% | NCI/ADR-RES ovarian 89.1% | T-47D breast 94.5% | BT-549 breast 92% | MDA-MB-435 melanoma 106% | SW-620 colon 117% | MCF7 breast 100% | HCT-116 colon 83.7% | HCC-2998 colon 105% | KM12 colon 112%

CCCCc1nc(/C=N/Nc2nc(Nc3ccccc3)nc(Nc3ccc(S(N)(=O)=O)cc3)n2)c(Cl)[nH]1
inactive: SR leukemia 11.5% | RPMI-8226 leukemia 96.7% | OVCAR-8 ovarian 90% | OVCAR-5 ovarian 102% | OVCAR-4 ovarian 80.6% | SK-OV-3 ovarian 114% | IGROV1 ovarian 98.4% | OVCAR-3 ovarian 46.2% | HS 578T breast 77.8% | NCI/ADR-RES ovarian 108% | T-47D breast 14.9% | BT-549 breast 47.9% | MDA-MB-435 melanoma 90.3% | SW-620 colon 75.1% | MCF7 breast 46.8% | HCT-116 colon 90% | HCC-2998 colon 70.4% | KM12 colon 103%

Cc1nc2ncc(-c3ccc4ncnc(NCc5ccccc5)c4c3)cc2[nH]1
active: T-47D breast 1.3%
inactive: SR leukemia 78.3% | RPMI-8226 leukemia 75.5% | OVCAR-8 ovarian 76.9% | OVCAR-5 ovarian 42.6% | OVCAR-4 ovarian 48% | SK-OV-3 ovarian 52.5% | IGROV1 ovarian 16.8% | OVCAR-3 ovarian 39.2% | HS 578T breast 29.2% | NCI/ADR-RES ovarian 104% | BT-549 breast 57.3% | MDA-MB-435 melanoma 82.1% | SW-620 colon 82.3% | MCF7 breast 27.1% | HCT-116 colon 77.8% | HCC-2998 colon 79.2% | KM12 colon 77.8%

COc1ccc2c(c1)c(CC(=O)[Se]CC#N)c(C)n2C(=O)c1ccc(Cl)cc1
inactive: RPMI-8226 leukemia 20.5% | OVCAR-4 ovarian 27.7% | SK-OV-3 ovarian 34% | OVCAR-3 ovarian 13.9% | HS 578T breast 28.3% | T-47D breast 22.4% | BT-549 breast 75.9% | MDA-MB-435 melanoma 26.5% | MCF7 breast 17.3%
active: SR leukemia 3.49% | OVCAR-8 ovarian 6.34% | OVCAR-5 ovarian -13.6% | IGROV1 ovarian -14.3% | NCI/ADR-RES ovarian -13.8% | SW-620 colon -32.7% | HCT-116 colon -46.7% | HCC-2998 colon -4.68% | KM12 colon -5.24%

CCCCCCCn1cc2c(N[C@H](C)c3ccccc3)ncnc2n1
inactive: SR leukemia 99.5% | RPMI-8226 leukemia 100% | OVCAR-8 ovarian 103% | OVCAR-5 ovarian 104% | OVCAR-4 ovarian 100% | SK-OV-3 ovarian 117% | IGROV1 ovarian 89.9% | OVCAR-3 ovarian 103% | HS 578T breast 91.2% | NCI/ADR-RES ovarian 102% | T-47D breast 99.7% | BT-549 breast 102% | MDA-MB-435 melanoma 103% | SW-620 colon 117% | MCF7 breast 90.3% | HCT-116 colon 104% | HCC-2998 colon 116% | KM12 colon 100%

NC(N)=Nc1ccc(Oc2cccc(Nc3ccc(Cl)c(C(F)(F)F)c3)c2)cn1
active: SR leukemia -54.6% | RPMI-8226 leukemia -29.6% | OVCAR-8 ovarian -66% | OVCAR-5 ovarian -64% | OVCAR-4 ovarian 6.69% | IGROV1 ovarian -38.2% | OVCAR-3 ovarian -93.8% | HS 578T breast -2.57% | MDA-MB-435 melanoma -86.2% | SW-620 colon -69.8% | MCF7 breast -60.3% | HCT-116 colon -69.4% | HCC-2998 colon -86.1% | KM12 colon -81.8%
inactive: SK-OV-3 ovarian 36.8% | NCI/ADR-RES ovarian 53.6% | T-47D breast 15.1% | BT-549 breast 16.5%

C#CCn1cccc1CNc1ccc(OC)cc1
active: SR leukemia -36.1% | RPMI-8226 leukemia -58.8% | OVCAR-8 ovarian -28% | OVCAR-5 ovarian -89.5% | OVCAR-4 ovarian -63.8% | SK-OV-3 ovarian -63.5% | IGROV1 ovarian -68.5% | OVCAR-3 ovarian -84.7% | HS 578T breast -40% | NCI/ADR-RES ovarian -53.1% | T-47D breast -55.7% | BT-549 breast -83.7% | MDA-MB-435 melanoma -54.5% | SW-620 colon -36.2% | MCF7 breast -53.8% | HCT-116 colon -68.7% | HCC-2998 colon -89% | KM12 colon -72.6%

CCOc1ccc(NC2=C(Cl)C(=O)c3nc(C)ccc3C2=O)cc1
active: SR leukemia -27.4% | RPMI-8226 leukemia -19.3% | OVCAR-8 ovarian 1.03% | OVCAR-4 ovarian -97.5% | IGROV1 ovarian -82.4% | OVCAR-3 ovarian -97.2% | NCI/ADR-RES ovarian -15.6% | T-47D breast -43.8% | MDA-MB-435 melanoma -83.7% | SW-620 colon -55.3% | MCF7 breast -67% | HCT-116 colon -83.6% | HCC-2998 colon -55.7%
inactive: OVCAR-5 ovarian 54.8% | SK-OV-3 ovarian 79.8% | HS 578T breast 49% | BT-549 breast 46.5% | KM12 colon 57.4%

O=C(CNc1nc(-c2cccc([N+](=O)[O-])c2)cs1)Nc1cccc(Cl)c1
inactive: SR leukemia 94.9% | RPMI-8226 leukemia 98% | OVCAR-8 ovarian 101% | OVCAR-5 ovarian 105% | OVCAR-4 ovarian 102% | SK-OV-3 ovarian 107% | IGROV1 ovarian 102% | OVCAR-3 ovarian 116% | HS 578T breast 110% | NCI/ADR-RES ovarian 105% | T-47D breast 100% | BT-549 breast 91.7% | MDA-MB-435 melanoma 105% | SW-620 colon 105% | MCF7 breast 91.3% | HCT-116 colon 112% | HCC-2998 colon 115% | KM12 colon 100%

CCn1c(SCC(=O)Nc2cccc(C(=O)/C=C/c3ccc(Br)cc3)c2)nc2ccccc2c1=O
inactive: SR leukemia 74.3% | OVCAR-8 ovarian 96.4% | OVCAR-5 ovarian 95.8% | OVCAR-4 ovarian 93% | SK-OV-3 ovarian 106% | IGROV1 ovarian 86.8% | OVCAR-3 ovarian 90.7% | HS 578T breast 98.3% | NCI/ADR-RES ovarian 89.6% | T-47D breast 90.7% | BT-549 breast 85.7% | MDA-MB-435 melanoma 99.2% | SW-620 colon 80.9% | MCF7 breast 21.5% | HCT-116 colon 28.4% | HCC-2998 colon 95.3% | KM12 colon 96.5%
active: RPMI-8226 leukemia 5.53%
